Measured values: PubChem BioAssay (Tox21)
Calls of active or inactive are those of the source. Entries that show only a call come without a potency. Unless noted, calls come from the whole dose curve; as a rule, active = well fitted curve in the direction sought with a large enough effect in the repeat runs; inconclusive = weak or mixed curves; inactive = no such curve, though single readings can be large; an effect the other way counts as inactive or inconclusive.

Columns and labels:
[1] = qHTS assay for identifying genotoxic compounds that show differential cytotoxicity against isogenic chicken DT40 cell lines with known DNA damage response pathways - wild type cell line (AID 743012); note: nearly all actives have a fitted effect of over 60% in size
Method in brief: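 Cytotoxicity in repair-proficient parental chicken DT40 cells serves as the comparator for Rad54/Ku70- and Rev3-deficient lines. Cells were exposed to compounds for 40 h at 37 C/5% CO2, and ATP-based luminescence (CellTiter-Glo) measured viability.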

[2] = qHTS assay for identifying genotoxic compounds that show differential cytotoxicity against isogenic chicken DT40 cell lines with known DNA damage response pathways - Rev3 mutant cell line (AID 743014); note: nearly all actives have a fitted effect of over 55% in size
[3] = qHTS assay to identify small molecule antagonists of the androgen receptor (AR) signaling pathway - cell viability counter screen (AID 743033; note: nearly all actives have a fitted effect of over 45% in size)
[4] = qHTS assay to identify small molecule antagonists of the androgen receptor (AR) signaling pathway using the MDA cell line - cell viability counter screen (AID 743041; note: nearly all actives have a fitted effect of over 45% in size)
Method in brief: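 qHTS viability read-out; MDA-kb2 AR-luc; R1881-stimulated; 16 h exposure at 37C, 0% CO2; CellTiter-Fluor, 30 min; fluorescence intensity.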

[5] = qHTS assay to identify small molecule antagonists of the thyroid receptor (TR) signaling pathway - cell viability counter screen (AID 743064); note: nearly all actives have a fitted effect of over 50% in size
Method in brief: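 Plate GH3.TRE-Luc cells; incubate 4 h at 37 °C; add compound, then T3 to 1 nM final; incubate 23.5 h; add CellTiter-Fluor; incubate 30 min at 37 °C, 5% CO2; read fluorescence.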

[6] = qHTS assay to identify small molecule antagonists of the thyroid receptor (TR) signaling pathway (AID 743065); note: series mostly up to about 70 µM; nearly all actives have a fitted effect of over 55% in size
Method in brief: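 GH3.TRE-Luc rat pituitary cells carrying two TR response elements driving luciferase were plated for 4 h, given compound plus 1 nM T3 (final), and incubated 23.5 h at 37 C. ONE-Glo luminescence measured reporter inhibition; CellTiter-Fluor fluorescence tracked cytotoxicity.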

[7] = test system: thyroid hormone receptor (rat, GH3 cells); assay: qHTS assay to identify small molecule agonists of the thyroid receptor (TR) signaling pathway (AID 743066; calls by dose curve)
[8] = biological target: Estrogen receptor (Homo sapiens) (UniProt P03372); assay: qHTS assay to identify small molecule antagonists of the estrogen receptor alpha (ER-alpha) signaling pathway (AID 743069; active = well fitted curve in the direction sought with a large enough effect in the signal ratio in the repeat runs, not every such curve was filed as active; inconclusive = weak or mixed curves, or effect the other way; inactive = no such curve, though single readings can be large or run the other way; the % refers to the signal ratio; note: potency is the fitted concentration of half-maximal effect)
Method in brief: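 Screening used a UAS-driven beta-lactamase reporter integrated into HEK293 cells expressing ER-alpha, stimulated with 17beta-estradiol alongside test compounds over 18 hr at 37C; signal came from LiveBLAzer B/G FRET fluorescence.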

[9] = qHTS assay to identify small molecule antagonists of the estrogen receptor alpha (ER-alpha) signaling pathway - cell viability counter screen (AID 743074; calls by dose curve; note: nearly all actives have a fitted effect of over 45% in size)
[10] = biological target: Estrogen receptor (Homo sapiens) (UniProt P03372); assay: qHTS assay to identify small molecule agonists of the estrogen receptor alpha (ER-alpha) signaling pathway (AID 743075; calls by dose curve)
[11] = biological target: Estrogen receptor (Homo sapiens) (UniProt P03372); assay: qHTS assay to identify small molecule agonists of the estrogen receptor alpha (ER-alpha) signaling pathway using the BG1 cell line (AID 743079); note: nearly all actives have a fitted effect of over 20% in size; note: potency is the fitted concentration of half-maximal effect
[12] = qHTS assay to identify small molecule antagonists of the estrogen receptor alpha (ER-alpha) signaling pathway using the BG1 cell line (AID 743080; calls by dose curve;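 note: BG1 cells stimulated with 17beta-estradiol alongside compound; series mostly up to about 70 µM; nearly all actives have a fitted effect of over 25% in size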)
Method in brief: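 BG1Luc4E2, endogenous ER-alpha, 4xERE-luc; 5 d charcoal-stripped FBS, phenol red free; 24 h plating; cpd + 17beta-estradiol 21.5 h, 37 C/5% CO2; CellTiter-Fluor viability 30 min, then ONE-Glo luciferase 30 min RT.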

[13] = qHTS assay to identify small molecule antagonists of the estrogen receptor alpha (ER-alpha) signaling pathway using the BG1 cell line - cell viability counter screen (AID 743081);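 note: compound given together with 17beta-estradiol as the ER stimulus; series mostly up to about 70 µM; nearly all actives have a fitted effect of over 45% in size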
Aromatase (Homo sapiens) = Aromatase (Homo sapiens) (UniProt P11511); assay: qHTS assay to identify aromatase inhibitors (AID 743083); note: series mostly up to about 70 µM; nearly all actives have a fitted effect of over 55% in size
[14] = qHTS assay for identifying genotoxic compounds that show differential cytotoxicity against isogenic chicken DT40 cell lines with known DNA damage response pathways - Rad54/Ku70 mutant cell line (AID 743015); note: nearly all actives have a fitted effect of over 60% in size

Chain of Estrogen receptor (Homo sapiens) (P03372 whole entry, looked up): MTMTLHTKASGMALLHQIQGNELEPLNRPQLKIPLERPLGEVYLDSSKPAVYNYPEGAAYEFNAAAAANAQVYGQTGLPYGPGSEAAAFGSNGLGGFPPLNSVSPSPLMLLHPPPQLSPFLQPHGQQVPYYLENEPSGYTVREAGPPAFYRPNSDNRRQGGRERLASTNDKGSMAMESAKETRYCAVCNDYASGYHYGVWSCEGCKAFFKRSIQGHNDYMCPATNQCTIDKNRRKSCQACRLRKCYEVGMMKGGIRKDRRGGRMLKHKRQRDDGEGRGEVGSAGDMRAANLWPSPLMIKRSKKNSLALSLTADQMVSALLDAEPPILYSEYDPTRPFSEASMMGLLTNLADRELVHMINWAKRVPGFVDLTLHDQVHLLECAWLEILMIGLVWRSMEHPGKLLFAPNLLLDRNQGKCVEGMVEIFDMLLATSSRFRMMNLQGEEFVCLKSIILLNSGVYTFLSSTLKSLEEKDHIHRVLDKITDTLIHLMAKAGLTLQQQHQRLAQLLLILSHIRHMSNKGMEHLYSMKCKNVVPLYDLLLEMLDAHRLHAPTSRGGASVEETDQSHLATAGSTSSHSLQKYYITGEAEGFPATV
Chain of Aromatase (Homo sapiens) (P11511 whole entry, looked up): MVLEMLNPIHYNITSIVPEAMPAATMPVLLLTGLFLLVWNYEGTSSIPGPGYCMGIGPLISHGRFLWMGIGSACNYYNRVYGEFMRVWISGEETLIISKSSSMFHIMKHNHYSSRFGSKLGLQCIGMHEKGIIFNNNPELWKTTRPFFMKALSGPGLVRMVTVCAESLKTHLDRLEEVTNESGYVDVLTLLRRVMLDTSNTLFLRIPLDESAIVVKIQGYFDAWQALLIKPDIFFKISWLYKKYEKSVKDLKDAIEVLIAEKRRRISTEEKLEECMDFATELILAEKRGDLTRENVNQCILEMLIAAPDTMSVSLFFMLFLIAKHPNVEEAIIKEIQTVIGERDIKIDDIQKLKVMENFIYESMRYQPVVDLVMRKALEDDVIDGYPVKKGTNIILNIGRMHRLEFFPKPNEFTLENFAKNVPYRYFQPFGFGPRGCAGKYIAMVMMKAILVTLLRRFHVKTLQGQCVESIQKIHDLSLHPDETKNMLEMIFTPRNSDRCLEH

Row | SMILES | Potency [1] | Potency [2] | outcome [3] | Potency [4] | Potency [5] | Potency [6] | outcome [7] | Potency [8] | Potency [9] | outcome [10] | Potency [11] | outcome [12] | Potency [13] | Potency (Aromatase (Homo sapiens)) | Potency [14]
1 | CC(=O)OC1C2(C)CCC(C2)C1(C)C (stereo not given) | inactive | inactive | inactive | inactive | inactive | inactive | inactive | inactive | inactive | inactive | inactive | inactive | inactive | inactive | 
2 | C1CCOC1 |  |  | inactive | inactive | inactive |  |  |  | inactive |  |  |  | inactive | inactive | 
3 | O=c1[nH]cnc2c1ncn2[C@@H]1O[C@H](CO)[C@@H](O)[C@H]1O |  | inactive | inactive | inactive | inactive | inactive | inactive |  | inactive |  |  |  | inactive | inactive | 
4 | C=C(C)C(=O)OCCOP(=O)(O)O |  | inactive | inactive | inactive | inactive | inactive | inactive | inactive | inactive | inactive |  | inactive | inactive | inactive | inactive
5 | C[C@]12CCC(=O)C=C1CC[C@@H]1[C@@H]2CC[C@@]2(C)[C@H]1CC[C@]2(O)C(=O)CO |  |  | inactive | inactive | inactive |  | inactive |  | inactive | inactive |  | inactive | inactive | inactive | 
6 | O=C(CC(=O)C(F)(F)F)c1ccccc1 | inactive |  | inactive | inactive |  |  | inactive | 28 µM [inconclusive] (active) | inactive | inactive | 19.6 µM (active) |  |  | inactive | 
7 | CC(=O)Oc1cc(C(C)C)c(OCCN(C)C)cc1C | inactive | inactive | inactive | inactive | inactive | inactive | inactive |  | inactive |  |  |  |  | inactive | inactive
8 | CCN(CC)CC1CCCCN1CC(=O)N1c2ccccc2C(=O)Nc2cccnc21 (stereo not given) | inactive |  | inactive | inactive | inactive | inactive | inactive | inactive | inactive | inactive | inactive | inactive | inactive | inactive | inactive
9 | CCOc1ccc(NS(=O)(=O)c2ccc(N)cc2)nn1 | inactive |  | inactive | inactive | inactive | inactive | inactive |  |  |  |  |  |  |  | 
